# From PubChem BioAssay
# PGC1a acetyl inh = inhibitors of PGC1a acetylation signal, primary screen, cell-based, U2OS, AlphaScreen, inhibitor mode. AlphaScreen anti-acetyl-lysine; with virally co-expressed GCN5 acetyltransferase. inhibition, % at 15.6 µM. 0.17% of 350,000 active. AID 651687, 2012;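 active means every replicate shows inhibition of at least 40%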;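 further: 0% = neutral control wells and 100% = positive control wells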
# DENV2 CPE rescue = inhibitors of DENV2 cytopathic effect, primary screen, cell-based, plate reader, single concentration | DENV2-infected cells, cytopathic effect rescue | CPE inhibition, % at 9.99 µM | 1.7% of 350,000 active; in the data active means CPE inhibition above about 20%, passing the limit was not always enough; tested in BHK-21 cells;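 further: 0% = median of neutral control wells and 100% = median of positive control wells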
# CaV13 ICDI inh = Primary screen for inhibitors of IQ motif and Ca2+-dependent inactivation inhibitor domain binding in CACNA1D, Förster resonance energy transfer in living cells, …; HEK cells, CFP/YFP FRET ICDI-IQ, plate reader, 10 min; percent FRET-ratio fall versus neutral wells; inhibition, % at 12.3 µM; 0.098% of 340,000 active; AID 743397;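 active means mean replicate inhibition of at least 30% and at least 1% of replicates passing that level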;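 further: 0% = median of the neutral control wells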
# rRNA inh HTS = reduced GFP signal of wild-type E. coli, primary screen, bacterial rRNA inhibitor project, GFP/RFP fluorescence, OD600, single point | AID 720706, 2013 | 1.6% of 350,000 active | E. coli WT GFP vs humanized-ribosome RFP mutants, 24 h; active compounds read low; DMSO median 0, no signal -100 | GFP signal change (wild-type ribosome), % (no concentration beside the values);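 active means significant combined selectivity score with lowered wild-type GFP, culture density cut under 30%, mutant RFP and density less affected; inactive means any of these conditions unmet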
# INS-1E GSIS act = GLuc luminescence reporter in INS-1E cells, primary screen for activators of glucose-dependent secretion of insulin. INS-1E GLuc reporter insulin secretion, 2-3 h. activation, % at 16.6 µM. 0.61% of 370,000 active;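 active means lowest replicate activation of at least 40%, so every replicate reaches that level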;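 further: 0% = median of neutral control wells and 100% = median of IBMX positive control wells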
# ERAP1 HTS inh = human ERAP1 aminopeptidase inhibitors, primary screen, biochemical, single point, plate reader | Endoplasmic reticulum aminopeptidase 1 (Homo sapiens), Q9NZ08 | recombinant ERAP1, Leu-AMC fluorescence, 60 min | inhibition, % at 10.7 µM | 0.15% of 340,000 active;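 active means mean replicate inhibition of at least 30%, or all replicates individually reaching that 30% level; inactive means mean below 30% and not every replicate reaching it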;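 further: 0% = neutral control wells and 100% = L-leucinethiol positive control wells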
# Target sequence (Q9NZ08 whole entry, looked up): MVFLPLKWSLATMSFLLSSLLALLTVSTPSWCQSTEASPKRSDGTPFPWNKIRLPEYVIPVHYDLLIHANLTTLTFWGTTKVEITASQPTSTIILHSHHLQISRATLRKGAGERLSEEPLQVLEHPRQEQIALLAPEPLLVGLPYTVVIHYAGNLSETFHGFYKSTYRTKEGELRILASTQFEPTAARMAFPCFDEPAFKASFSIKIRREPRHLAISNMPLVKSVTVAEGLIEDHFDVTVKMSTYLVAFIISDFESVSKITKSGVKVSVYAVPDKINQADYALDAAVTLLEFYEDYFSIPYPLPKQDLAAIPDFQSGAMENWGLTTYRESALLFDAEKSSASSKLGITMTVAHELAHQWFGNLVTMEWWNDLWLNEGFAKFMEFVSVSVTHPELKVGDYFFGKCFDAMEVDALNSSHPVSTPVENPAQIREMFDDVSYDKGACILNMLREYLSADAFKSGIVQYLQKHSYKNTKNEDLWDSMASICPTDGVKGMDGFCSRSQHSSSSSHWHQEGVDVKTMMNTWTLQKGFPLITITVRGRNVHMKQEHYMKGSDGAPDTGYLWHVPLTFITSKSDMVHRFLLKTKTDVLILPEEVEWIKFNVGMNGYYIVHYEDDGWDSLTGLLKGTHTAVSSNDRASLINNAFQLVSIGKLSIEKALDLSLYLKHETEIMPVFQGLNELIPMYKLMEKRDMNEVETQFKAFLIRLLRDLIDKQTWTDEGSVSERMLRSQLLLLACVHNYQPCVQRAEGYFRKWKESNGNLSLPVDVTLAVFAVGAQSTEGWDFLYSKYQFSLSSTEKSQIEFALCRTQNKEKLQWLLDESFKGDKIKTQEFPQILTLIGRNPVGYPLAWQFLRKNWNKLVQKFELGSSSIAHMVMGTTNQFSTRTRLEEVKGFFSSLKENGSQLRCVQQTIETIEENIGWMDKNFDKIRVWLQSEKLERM
# * hit, by the source's call; x = no result shown; ! = a repeat was not active. Sampled rows, rich in hits. Any-hit rate of the full collection: about 3.2%.
SMILES,PGC1a acetyl inh,DENV2 CPE rescue,CaV13 ICDI inh,rRNA inh HTS,INS-1E GSIS act,ERAP1 HTS inh
Cn1c(SCC(=O)N2CCCC2)nc2c(c1=O)SCC2,x,58.7*,-4.8,-1.1,x,0.1
Cc1noc(C)c1NC(=O)Nc1ccc2c(c1)C(=O)N([C@@H](C)CO)C[C@@H](C)[C@@H](CN(C)S(C)(=O)=O)OCCCC[C@@H](C)O2,3.6,102.1*,x,2.4,10.8,-2.1
C[C@@H]1CN([C@@H](C)CO)C(=O)c2cc(NC(=O)NC3CCCCC3)ccc2O[C@@H](C)CCCCO[C@@H]1CN(C)Cc1ccc(C(F)(F)F)cc1,-3.7,-0.1,x,-0.1,-5.1,-0.7
CC(c1ccccc1)n1c(Cn2ncc3ccccc3c2=O)n[nH]c1=S (stereo not drawn),-43.2,4.3,-15.7,-9.0,15.9,x
COc1ccc(NC(=O)N(C)C[C@@H]2OCCCC[C@@H](C)Oc3ccc(NC(=O)c4ccncc4)cc3C(=O)N([C@H](C)CO)C[C@H]2C)cc1,0.4,20.3*,x,-1.4,8.3,x
COc1cc(-c2cc(NC(C)=O)c3ncc(-c4cc(OC)c(OC)c(OC)c4)n3c2)cc(OC)c1OC,-22.6,-9.7,-5.0,-12.0,x,-1.2
C[C@@H]1CN([C@H](C)CO)S(=O)(=O)c2ccc(-c3cccc(F)c3)cc2O[C@H]1CN(C)C(=O)C1CC1,-7.4,-2.2,x,-5.0,7.2,0.3
COc1ccccc1/C=C(/C(=O)OCC(=O)NCc1ccccc1)c1ccccc1,91.9*,x,-5.3,x,3.4,x
COc1cccc(/C=N/NC(=O)CNC(=O)COc2cccc(C)c2)c1O,x,-2.2,-2.6,7.2,-1.8,x
CC(C)CCCN1CCN=C1Nc1ccccc1,x,26.7*,-9.0,7.9,25.4,0.8
COc1ccc(NC(=O)Nc2ccc3c(c2)C(=O)N([C@H](C)CO)C[C@H](C)[C@@H](CN(C)CC2CCCCC2)O3)cc1,9.7,-1.9,x,1.0,13.9,0.0
CCc1cc2c(=O)c(-c3nc4ccccc4[nH]3)coc2c(CN2CCCCC2)c1O,-5.5,1.5,-15.1,-11.3,-20.2,x
CNc1nc(Oc2cccc(NC(C)=O)c2)c2sccc2n1,5.1,52.7*,-4.5,8.1,28.5,1.4
CO[C@H]1CN(C)C(=O)c2ccc(NS(=O)(=O)c3cccc(F)c3)cc2OC[C@H](C)NC[C@@H]1C,9.6,3.8,x,3.4,12.7,1.4
O=C(N/N=C/c1ccc(Br)cc1)c1ccccc1-n1cccc1,-14.7,12.1,-2.6,-41.2*,-29.1,2.8
C[C@@H]1CN([C@@H](C)CO)C(=O)Cc2cc(NS(=O)(=O)c3ccc(F)cc3)ccc2O[C@@H]1CN(C)C,1.7,0.1,x,8.9,-8.0,-2.7
Cc1ccccc1S(=O)(=O)N1CC[C@@H]2[C@H]1c1cc(-c3cccc(C#N)c3)ccc1N(C)[C@H]2CO,-8.8,-26.9,x,-1.6,13.8,0.0
CCC(=O)N[C@@H]1CC[C@@H](CC(=O)NCC2CCCCC2)O[C@H]1CO,12.3,11.4,x,2.1,15.9,3.6
CC(=O)c1cccc(NC(=S)NCCCCc2ccccc2)c1,-19.2,-3.0,-2.9,-34.1*,-4.0,2.4
C[C@@H]1CCCCO[C@H](CN(C)C(=O)Nc2ccccc2)[C@@H](C)CN([C@H](C)CO)C(=O)c2cc(NS(=O)(=O)c3cn(C)cn3)ccc2O1,7.8,44.6*!,-9.5,25.4,6.6,-1.9
CCOC(=O)c1nc(NCc2cccnc2)c2ccccc2n1,x,x,-3.9,x,46.0*,x
CCOC(=O)c1sc(NC(C)=O)nc1-c1ccccc1,-3.7,x,x,x,43.1*,x
O=C(C[C@H]1C[C@@H]2c3cc(NC(=O)Nc4ccc(F)cc4)ccc3O[C@@H]2[C@H](CO)O1)NCC1CC1,x,3.8,x,1.2,1.4,x
CC(=O)Nc1sc2c(c1-c1nc3ccccc3s1)CN(C(C)C)CC2,51.9*,3.3,-6.5,-53.0,-51.7,1.3
O=C(NC1CCCC1)N[C@H]1C=C[C@@H](CC(=O)N2CCOCC2)O[C@@H]1CO,-5.2,35.8*,x,3.5,2.6,-0.9
SMILES,PGC1a acetyl inh,DENV2 CPE rescue,CaV13 ICDI inh,rRNA inh HTS,INS-1E GSIS act,ERAP1 HTS inh
CCOC(=O)C1CCCN(Cc2cccc(Oc3ccccc3)c2)C1 (stereo not drawn),0.3,3.4,-6.4,-23.6,-24.7,3.6
C[C@H](CO)N1C[C@H](C)[C@@H](CN(C)Cc2ccc3c(c2)OCO3)OCCCC[C@H](C)Oc2ccc(N(C)C)cc2C1=O,-6.8,124.1*,x,0.4,8.3,x
CC(=O)N(C)C[C@H]1Oc2ncc(C#Cc3ccccn3)cc2C(=O)N([C@H](C)CO)C[C@H]1C,0.0,6.8,x,6.0,-0.1,-1.0
C[C@@H]1CCCCO[C@H](CN(C)S(=O)(=O)c2cccs2)[C@H](C)CN([C@H](C)CO)C(=O)c2cc(NS(C)(=O)=O)ccc2O1,-2.2,-3.0,x,-2.2,-9.0,-4.0
C[C@@H]1CN([C@@H](C)CO)C(=O)c2cc(C#CCc3ccccc3)cnc2O[C@@H]1CN(C)C(=O)C1CCC1,-0.6,-7.0,x,4.2,28.7,-0.7
COc1ccc(S(=O)(=O)Nc2cccc3c2O[C@@H](CN(C)C(=O)Nc2c(C)noc2C)[C@@H](C)CN([C@@H](C)CO)C3=O)cc1,7.2,26.3*,x,2.6,-0.1,7.8
Cc1ccc(-c2ccc([C@H]3[C@@H](CO)N4C(=O)CN(C(=O)c5cccnc5)C[C@H]34)cc2)cc1,-6.8,-2.6,x,-1.1,-0.4,-3.7
CNC[C@@H]1Oc2ncc(-c3cccc(F)c3)cc2C(=O)N([C@@H](C)CO)C[C@@H]1C,-6.6,24.6*,x,-0.1,-8.5,-0.1
O=C(COC(=O)CN1C(=O)NC2(CCCC2)C1=O)Nc1ccc(C(F)(F)F)cc1[N+](=O)[O-],x,31.9*,-4.2,1.1,11.8,-0.5
CCOC(=O)C1=C(C)N(CCCC(=O)O)C(=O)NC1c1ccc([N+](=O)[O-])cc1 (stereo not drawn),x,102.2*,-10.3,-2.1,12.5,-3.7
O=C(NCc1ccccc1)[C@H]1CCCN1C(=O)[C@H]1CCCN1C(=O)c1ccc(Cl)cc1,x,44.3*,-3.8,9.0,-2.6,-0.6
